Laboratory results from PubChem BioAssay AID463173 (ICCB-Longwood Screening Facility, Harvard Medical School, 2010).
Screen size: about 52,000 compounds; about 4,300 (8.3%) were called active. Rule as the data show it: active = survival mostly below about 52% (no sharp cut-off); inactive = mostly above about 56%. Only a selection was taken, and actives are over-represented in it overall.

What follows are compounds tested on DeltatarO mutant (assay: growth inhibition of S. aureus wild type versus tarO mutant, primary screen, teichoic acid synthesis inhibitors, RN4220, OD600 (AID 463173)). Settings: OD600, 18 h, stronger effect = lower value, screened at 18.75 µg/mL (by protocol).
In the case of COc1ccc(C)cc1S(=O)(=O)N1CCN(c2cccc(Cl)c2)CC1, the survival is reported as 59% (inactive).
O=C(NCc1ccco1)c1ccc2c(c1)N(Cc1ccc(F)cc1)C(=O)c1ccccc1S2=O (stereo not drawn) was tested, and the survival was 76% (inactive).
With COc1ccc(N2C(=O)CSC23C(=O)N(CC(=O)NC2CCCCC2)c2ccccc23)cc1 (stereo not drawn) the survival was 83% (inactive).
In the case of COc1ccc(-c2nc3nc(C)cc(Nc4ccc(C(C)=O)cc4)n3n2)cc1, the survival is reported as 54% (inactive).
In the case of COc1cc(CN2CCN(C(=O)c3cccc4ccccc34)CC2)cc(OC)c1OC, the survival is reported as 72% (inactive).
In the case of CC(C)(C)OC(=O)N1CCC(c2c(C(=O)NCc3ccccn3)cnn2-c2ccccc2Cl)CC1, the survival is reported as -4% (active).
O=C(COc1ccc2oc3c(c2c1)CCCC3)Nc1ccc(Br)cc1 was tested, and the survival was 89% (inactive).
CCCCOCc1cc(CN2CCN(c3cccc(Cl)c3)CC2)c(O)c2ncccc12 was tested, and the survival was 83% (inactive).
With c1ccc(N2CCN(N=C3c4ccccc4-c4ccccc43)CC2)nc1 the survival was 18% (active).
In the case of CCCN(C(=O)Nc1cn(CC(C)C)c(=O)c2ccccc12)c1ccc(F)cc1, the survival is reported as 82% (inactive).
For COC(=O)CNc1ccc(C)c(C)c1, the survival was 67% (inactive).
In the case of CC(C)c1ccc(NS(=O)(=O)c2ccc3[nH]cc(C(=O)NC4CCCC4)c(=O)c3c2)cc1, the survival is reported as 4% (active).
COCCNC(=O)CSc1nc(-c2ccc(C)cc2)[nH]c1-c1ccc(OC)cc1 was tested, and the survival was 84% (inactive).
CCOc1ccc(-n2c(SC(C)C(=O)OC)nc3c([nH]c4ccccc43)c2=O)cc1 (stereo not drawn) was tested, and the survival was 0% (active).
In the case of COC(=O)c1ccccc1NC(=O)CSc1nc2sc3c(c2c(=O)[nH]1)CCCC3, the survival is reported as 61% (inactive).
For CCCC(O)c1nc2ccccc2n1CCCOc1ccc(Cl)cc1 (stereo not drawn), the survival was 65% (inactive).
For CCOc1ccc(C2CC(=O)Nc3cc4c(cc32)OCO4)cc1OC (stereo not drawn), the survival was 120% (inactive).
For CC(=O)N1CCCc2cc(S(=O)(=O)N3CCC(C(=O)NC4CCCCC4)CC3)ccc21, the survival was 94% (inactive).
With O=C(Nc1c(Cl)cccc1Cl)c1cc(-c2ccc3c(c2)OCO3)on1 the survival was 39% (active).
With CCOC(=O)c1cc2c(=O)n3ccccc3nc2n(CCCOC)c1=NC(=O)C(C)Oc1ccccc1 (stereo not drawn) the survival was 48% (active).
In the case of CCOC(=O)c1cc(OC(=O)c2ccc(C)cc2)n(-c2ccccc2)n1, the survival is reported as 137% (inactive).
In the case of O=C(CSc1oc(-c2ccc(F)cc2)nc1S(=O)(=O)c1ccccc1)NC1CCCCC1, the survival is reported as 61% (inactive).
For CC(=O)c1cccc(NC(=O)c2nc(-c3ccccc3)n(-c3cccc(Cl)c3)n2)c1, the survival was 68% (inactive).
With CCN(C(=O)c1sc2cc(OC)ccc2c1Cl)c1ccccc1 the survival was 0% (active).
COc1cc(C2CC(=O)N(c3ccc(C)c(Cl)c3)C3=C2C(=O)OC3)cc(OC)c1OC (stereo not drawn) was tested, and the survival was 72% (inactive).
With CCCCC(CC)CNC(=O)c1ccc(Cn2c(=O)[nH]c3cc(OC)c(OC)cc3c2=O)cc1 (stereo not drawn) the survival was 72% (inactive).
O=S(=O)(NCCc1csc2nc(-c3ccccc3)nn12)c1cccs1 was tested, and the survival was 72% (inactive).
CCOC(=O)c1ccc(NC(=O)CCCc2nc(-c3cc(OC)c(OC)c(OC)c3)no2)cc1 was tested, and the survival was 44% (active).
In the case of COc1ccc(-c2ccc3c(N)c(C(=O)NCc4ccc(Cl)cc4)sc3n2)cc1, the survival is reported as 79% (inactive).
CCOC(=O)c1nc(Nc2ccc(Cl)cc2)c2c(C)noc2n1 was tested, and the survival was 68% (inactive).
In the case of CCOc1ccc(NC(=O)CCNS(=O)(=O)c2cccs2)cc1, the survival is reported as 51% (inactive).
With CC1CCc2c(sc(NC(=O)c3ccc(Cl)cc3Cl)c2C#N)C1 (stereo not drawn) the survival was 71% (inactive).
In the case of Cn1cccc1C(C(=O)NC1CCCCC1)N(C(=O)Cn1nnc2ccccc21)c1cnc2ccccc2c1 (stereo not drawn), the survival is reported as 112% (inactive).
CCCCOc1ccc(C2c3c(-c4ccccc4O)n[nH]c3C(=O)N2Cc2ccncc2)cc1OC (stereo not drawn) was tested, and the survival was 61% (inactive).
COc1cc(Cn2c(=O)oc3ccc(C)cc32)ccc1OCCC(C)C was tested, and the survival was -1% (active).
In the case of CC(=O)c1ccc(NC(=O)Cn2cc(S(=O)(=O)Cc3cccc(Cl)c3)c3ccccc32)cc1, the survival is reported as 113% (inactive).
For CSc1nc(Nc2ccc(C)cc2C)cc(-c2ccccc2)n1, the survival was 51% (inactive).
COc1cccc(-c2nc(S(=O)(=O)c3ccccc3)c(NCc3ccccc3)o2)c1 was tested, and the survival was 61% (inactive).
COc1ccc(NC(=O)N2CCOc3ccc(Cl)cc32)cc1 was tested, and the survival was 44% (active).
With CC(=O)N1CCCC1c1nc2ccccc2n1Cc1ccc(F)cc1 (stereo not drawn) the survival was 85% (inactive).
For Cc1ccc(C(=O)N(Cc2ccc(N(C)C)cc2)Cc2ccco2)cc1, the survival was 73% (inactive).
For O=C(CSc1nc(-c2ccccc2)no1)N1CCN(c2ccccc2)CC1, the survival was 99% (inactive).
For CC1CCCCN1C(=O)CN1CCSc2ccccc21 (stereo not drawn), the survival was 74% (inactive).
With Cc1nc2nc(NC(=O)c3cccc(Cl)c3)[nH]n2c(=O)c1Cc1ccccc1 the survival was 111% (inactive).
For Cc1ccc(Cl)cc1NC(=O)c1ccc2nc(CCc3ccccc3)oc2c1, the survival was 69% (inactive).
With CCOC(=O)c1ccc(NC(=O)c2ccc3c(c2)c(C)c(C)n3Cc2ccc(F)cc2)cc1 the survival was 91% (inactive).
In the case of COc1ccc(NC(=O)c2c(C)oc3ccc(O)c(CN4CCCC(C)C4)c23)cc1 (stereo not drawn), the survival is reported as 87% (inactive).
With Cn1cnnc1SCC(N)=O the survival was 99% (inactive).
For CCN1CCN(C(c2ccccc2)c2c(O)cc(C)n(CCOC)c2=O)CC1 (stereo not drawn), the survival was 84% (inactive).
With Cc1ccc(-c2nc3ccccn3c2Nc2ccc3c(c2)OCO3)cc1 the survival was 73% (inactive).
With CCC(=O)N1CCc2cc(S(=O)(=O)NC(CC(C)C)C(=O)NCc3ccc(F)cc3)ccc21 (stereo not drawn) the survival was 80% (inactive).
O=C(/C=C\c1ccc2c(c1)OCO2)NC1CC(=O)N(c2ccccc2)C1 (stereo not drawn) was tested, and the survival was 134% (inactive).
Cc1cc(C)cc(NC(=O)Cn2c(-c3cncs3)nc3ccccc32)c1 was tested, and the survival was 37% (active).
Cc1ccc(-c2ccc(=O)n(CC(=O)Nc3cccc(C#N)c3)n2)cc1 was tested, and the survival was 112% (inactive).
Cc1ccc2c(c1)c1c(c(=O)n(Cc3ccccc3)c(=O)n1Cc1cccc(F)c1)n2C was tested, and the survival was 89% (inactive).
In the case of O=C(NCCN1CCCC1)c1ccc(Cl)cc1, the survival is reported as 98% (inactive).
CCOC(=O)c1ccc(Nc2nc3ccccc3n3c(C)nnc23)cc1 was tested, and the survival was 67% (inactive).
CCOc1ccc2c(c1)NC(c1cccs1)=NC(c1ccc(F)cc1)=N2 was tested, and the survival was 50% (inactive).
